Consider 16 compounds from PubChem BioAssay (NCATS).

The nature of assay [1]: NS1 protein of Zika virus - qHTS assay to identify small molecule inhibitors in human HEK 293 cells (AID 1347053). Note: nearly all actives have a fitted effect of over 55% in size. Note: potency is the fitted concentration of half-maximal effect. Put shortly:
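HEK 293; 20 h pre-culture, 37 C/5% CO2; cpd 1 h pre-infection; ZIKV MR766, MOI = 0.5, 24 h, 37 C; TR-FRET NS1 readout (two anti-NS1 Abs); norm. to no-virus vs infected.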

Assay [2] can be described thus: qHTS of pediatric cancer cell lines to identify multiple opportunities for drug repurposing: Primary screen for TC32 cells (AID 1347089). Note: nearly all actives have a fitted effect of over 60% in size. Note: potency is the fitted concentration of half-maximal effect. An outline of the steps:
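Luminescent ATP read-out (CellTiter-Glo) of metabolically active TC32 cells after 48 h exposure. Concentration-response curves came from 11-point (MIPE, 0.78 nM–46 µM) or 8-point (NPC, 0.59 nM–46 µM) primary titrations; follow-up used 11 points.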
For orientation: Quantitative high-throughput screening tests each substance at several concentrations.

A short description of assay [3]: qHTS of pediatric cancer cell lines to identify multiple opportunities for drug repurposing: Primary screen for DAOY cells (AID 1347090). Note: nearly all actives have a fitted effect of over 55% in size. Note: potency is the fitted concentration of half-maximal effect. An outline of the steps: (§1)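 Cell viability, CellTiter-Glo luminescence; 500-1,000 cells/well, 8- or 11-point titration, 48 h compound exposure at 37 degrees C, 5% CO2. Controls: DMSO neutral, bortezomib 2.3 µM final as positive.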

The nature of assay [4]: qHTS of pediatric cancer cell lines to identify multiple opportunities for drug repurposing: Primary screen for SJ-GBM2 cells (AID 1347091). Note: potency is the fitted concentration of half-maximal effect. Put shortly: as §1
Assay [5] is described as follows: qHTS of pediatric cancer cell lines to identify multiple opportunities for drug repurposing: Primary screen for SK-N-MC cells (AID 1347093). Note: potency is the fitted concentration of half-maximal effect. Put shortly:
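Metabolically active cells were quantified by ATP-dependent luminescence (CellTiter-Glo, 15 min at room temperature) following 48 h treatment. Cells had been plated at 500-1,000 per well and settled for 5 h beforehand.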

The nature of assay [6]: qHTS of pediatric cancer cell lines to identify multiple opportunities for drug repurposing: Primary screen for BT-37 cells (AID 1347094). Note: potency is the fitted concentration of half-maximal effect. Put shortly:
(§2)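 Primary screen of approved and investigational compounds on cells in growth media at 37 degrees C, 5% CO2. MIPE set at 11-point and NPC set at 8-point dilutions; viability scored by ATP-based luminescence at 48 hours.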

Assay [7] in a line: qHTS of pediatric cancer cell lines to identify multiple opportunities for drug repurposing: Primary screen for NB-EBc1 cells (AID 1347095). Note: potency is the fitted concentration of half-maximal effect. Put shortly:
as §2

Assay [8] is described as follows: qHTS of pediatric cancer cell lines to identify multiple opportunities for drug repurposing: Primary screen for U-2 OS cells (AID 1347096). Note: nearly all actives have a fitted effect of over 50% in size. An outline of the steps:
(§3)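 Cells (500-1,000/well) rested 5 h, then received compounds for 48 h; metabolically active cells were measured by CellTiter-Glo luminescence. Final concentrations spanned up to 46 µM (MIPE, 11-point) or 0.59 nM-46 µM (NPC, 8-point) in primary screens, 11-point in follow-ups.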

Assay [9] is described as follows: qHTS of pediatric cancer cell lines to identify multiple opportunities for drug repurposing: Primary screen for SK-N-SH cells (AID 1347098). Note: nearly all actives have a fitted effect of over 65% in size. Note: potency is the fitted concentration of half-maximal effect. An outline of the steps:
as §3

The nature of assay [10]: P-glycoprotein substrates identified in KB-8-5-11 adenocarcinoma cell line, qHTS therapeutic library screen (AID 1346987). Note: nearly all actives have a fitted effect of over 65% in size. Note: potency is the fitted concentration of half-maximal effect. An outline of the steps: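 KB-8-5-11, a colchicine-selected P-gp-overexpressing KB-3-1 subline, was grown without colchicine for the assay. Cells were seeded at 500 cells/well, dosed in concentration-response and incubated 72 h at 37 degree C, 5% CO2. Viability was read by CellTiter-Glo luminescence.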

A short description of assay [11]: qHTS of pediatric cancer cell lines to identify multiple opportunities for drug repurposing: Primary screen for A673 cells (AID 1347092). Note: nearly all actives have a fitted effect of over 45% in size. Note: potency is the fitted concentration of half-maximal effect. Put shortly:
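Cell viability of A673 measured by CellTiter-Glo ATP luminescence after 48 hours compound exposure. Dilution series spanned 0.78 nM to 46 µM (MIPE, 11-point) or 0.59 nM to 46 µM (NPC, 8-point); bortezomib 2.3 uM positive control.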

Assay [12] in a line: qHTS of pediatric cancer cell lines to identify multiple opportunities for drug repurposing: Primary screen for Saos-2 cells (AID 1347097). Note: nearly all actives have a fitted effect of over 40% in size. Note: potency is the fitted concentration of half-maximal effect. Put shortly:
as §2

“And” between values parts separate entries of the source, which are not always exact repeats. Equal entries are not always repeated. Inconclusive results are not listed. The source made the active and inactive calls. Calls come from the whole dose curve; as a rule, active = well fitted curve in the direction sought with a large enough effect; inconclusive = small, poorly fitted or top-dose-only effect, or another doubt; inactive = no such curve, though single readings can be large; an effect the other way counts as inactive or inconclusive.

For `CCNC(=O)Nc1ccc(Oc2ncnc(N)c2C=NOC)cc1Cl`, the Potency entry in assay [1], in assay [2], in assay [3], in assay [6], in assay [8] and in assay [9] was “inactive” each time. In addition, the Potency is 5.26 µM (active) in [4], 4.69 µM (active) in [5] and 2.64 µM (active) in assay [7].
Turning to `CCC(=C(CC)c1ccc(O)cc1)c1ccc(O)cc1`, the Potency result in assay [10], in assay [2] and in assay [8] was “inactive” each time. The Potency in assay [11] is 18.7 µM (active); in assay [6], 21.7 µM (active); in assay [7], 5.9 µM (active); in assay [9], 7.64 µM (active).
Turning to `CCOC(=O)[C@@H](N)CCC(=O)N[C@@H](CSCc1ccccc1)C(=O)N[C@@H](C(=O)OCC)c1ccccc1`, the Potency result in assay [10], in [2], in [4], in assay [6], in assay [7] and in [8] was “inactive” each time. Besides, the Potency result in assay [12] and in assay [9] was “inactive” in each case.
For the compound `COc1ccc(C=CC(=O)Nc2ccccc2C(=O)O)cc1OC`, the Potency result in assay [10], in [4] and in [7] was “inactive” in each case.
As for `O=C1CN2Cc3c(ccc(Cl)c3Cl)N=C2N1`, the Potency entry in [1] and in assay [2] was “inactive” in each case.
For `Cc1ccc2c(c1)c1c(n2CCc2ccc(C)nc2)CCN(C)C1`, the Potency entry in assay [10], in assay [2], in [4], in [11], in assay [6] and in assay [7] was “inactive” each time. Further, the Potency entry in [8] and in [12] was “inactive” throughout.
Turning to `CN1N=C(N)c2cn([C@@H]3O[C@H](COP(=O)(O)O)[C@@H](O)[C@@H]3O)c3ncnc1c23`, the Potency in [10] is 0.833 µM (active); in assay [3] it was 14.8 µM (active); in [4], 7.43 µM (active); in assay [11] it was 3.72 µM (active); in assay [5], 0.0042 µM (active); in assay [7] it was 1.66 µM (active). Further, the Potency is 2.09 µM (active) in [12] and 21.5 µM (active) in assay [9].
`C[C@@H](O[C@H]1OCCN(Cc2n[nH]c(=O)[nH]2)[C@@H]1c1ccc(F)cc1)c1cc(C(F)(F)F)cc(C(F)(F)F)c1`: the Potency is 20.9 µM (active) in assay [10]; 23.5 µM (active) in [4]; 27.3 µM (active) in assay [6]; 23.5 µM (active) in [7]; 26.4 µM (active) in [12]. Besides, the Potency entry in [2] is “inactive”.
For `c1ccc(-c2oc3ncnc(NC[C@@H]4CCCO4)c3c2-c2ccccc2)cc1`, the Potency was 20.9 µM (active) and 20.6 µM (active) in assay [10]; 23.5 µM (active) in [11]; 29.6 µM (active) in assay [12]; 24.1 µM (active) in [9].
In the case of `C[C@]12CCC3=C4CCC(=O)C=C4CC[C@@H]3[C@H]1CC[C@@]2(O)CC#N`, the Potency entry in assay [1], in [2], in [3], in assay [4], in assay [11] and in assay [5] was “inactive” each time. Further, the Potency result in assay [7], in assay [8], in [12] and in assay [9] was “inactive” throughout.
Take `C[C@@H]1O[C@@H](O[C@H]2CC[C@@]3(C)[C@H](CC[C@@H]4[C@H]3C[C@@H](O)[C@]3(C)[C@@H](C5=CC(=O)OC5)CC[C@]43O)C2)C[C@H](O)[C@@H]1O[C@H]1C[C@H](O)[C@H](O[C@H]2C[C@H](O)[C@@H](O)[C@@H](C)O2)[C@H](C)O1` (stereo in doubt): the Potency in assay [1] was 0.136 µM (active); in assay [2] it was 0.38 µM (active); in [3] it was 0.27 µM (active); in assay [4], 0.121 µM (active); in assay [11], 0.171 µM (active); in assay [5] it was 0.108 µM (active). In addition, the Potency in assay [6] was 0.112 µM (active); in assay [7] it was 0.303 µM (active); in assay [9] it was 0.555 µM (active).
As for `CC(C)N(CCCNC(=O)Nc1ccc(C(C)(C)C)cc1)C[C@H]1O[C@@H](n2cc(Br)c3c(N)ncnc32)[C@H](O)[C@H]1O`, the Potency result in assay [10], in assay [2], in [7] and in assay [8] was “inactive” throughout. Besides, the values for the Potency in assay [11], in assay [6] and in assay [9] were 18.7 µM (active), 24.3 µM (active) and 24.1 µM (active), respectively.
`CNC1[C@H](O)C(O[C@@H]2C(O)C(O[C@H]3O[C@H]([C@@H](C)NC)CC[C@H]3N)[C@@H](N)C[C@H]2N)OC[C@]1(C)O` (some centres undefined): the Potency entry in assay [1], in assay [2], in [3], in [4], in [11] and in [5] was “inactive” throughout. Besides, the Potency entry in [6], in [7], in assay [8], in assay [12] and in assay [9] was “inactive” in each case.
As for `CN(C)N=Nc1nc[nH]c1C(N)=O`, the Potency was 1.87 µM (active) in [10] and 2.64 µM (active) in assay [5]. Also, the Potency result in assay [11], in assay [7], in assay [8], in [12] and in assay [9] was “inactive” throughout.
As to `NS(=O)(=O)c1ccc(Nc2nc(OCC3CCCCC3)c3[nH]cnc3n2)cc1`, the Potency entry in assay [10] and in [2] was “inactive” each time. In addition, the Potency in assay [4] is 26.4 µM (active); in assay [11], 23.5 µM (active); in assay [5], 6.62 µM (active); in assay [12] it was 16.6 µM (active).
Regarding `CC(=O)Nc1cccc(-n2c(=O)n(C3CC3)c(=O)c3c(Nc4ccc(I)cc4F)n(C)c(=O)c(C)c32)c1`, the Potency result in assay [10] and in assay [2] was “inactive” in each case. Moreover, the Potency in assay [5] was 7.43 µM (active); in assay [9], 3.41 µM (active).
